Results taken from PubChem BioAssay.
The source made the active and inactive calls. No rule for the calls is given here.

target: Pantothenate synthetase (Mycobacterium tuberculosis (strain ATCC 25618 / H37Rv)) (UniProt P9WIL5); assay: Recombinant Mtb pantothenate synthetase (PanC) inhibitors, coupled enzyme, confirmatory (AID 375); conditions: coupled enzyme assay; at 10 µM, hits give high values;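 also: 0% = full reaction with vehicle and 100% = no enzyme background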
Sequence (P9WIL5 whole entry, looked up): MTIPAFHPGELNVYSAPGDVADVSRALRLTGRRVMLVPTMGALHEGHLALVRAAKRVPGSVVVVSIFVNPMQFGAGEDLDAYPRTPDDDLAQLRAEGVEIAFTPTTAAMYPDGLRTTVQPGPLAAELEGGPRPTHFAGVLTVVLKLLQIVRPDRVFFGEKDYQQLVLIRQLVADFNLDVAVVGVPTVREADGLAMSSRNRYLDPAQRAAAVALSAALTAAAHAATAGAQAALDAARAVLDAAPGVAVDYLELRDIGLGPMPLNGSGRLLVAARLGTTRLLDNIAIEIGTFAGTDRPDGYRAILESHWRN

Structure (SMILES) | inhibition
CCOC(=O)C1CCN(C(=O)C2CCN(S(=O)(=O)c3cc(Cl)ccc3Cl)CC2)CC1 | 12% (inactive)
COc1cccc(-c2nc(-c3ccc(NC(=O)Cc4ccccc4OC)cc3)no2)c1 | 11% (inactive)
O=C(O)C1CCCN1c1ncnc2c1oc1ccccc12 (stereo not given) | 0% (inactive)
Clc1ccc(Nc2ncnc3c2cnn3-c2ccccc2)cc1 | 6% (inactive)
Cc1nc(NC2=NCN(CC3CCCO3)CN2)nc2ccccc12 (stereo not given) | 0% (inactive)
O=C1CC(c2cccc(Cl)c2)CC(O)=C1C=NCCCO (stereo not given) | 9% (inactive)
COc1ccc(CN2C(=O)c3ccccc3C2C(=O)NC2CCCC2)c(OC)c1 (stereo not given) | 0% (inactive)
CCn1c(C(=O)N2CCC(C(=O)N3CCN(c4ccccn4)CC3)CC2)cc2sccc21 | 7% (inactive)
O=P(O)(CCc1ccccc1)CN1CCCCC1 | 6% (inactive)
O=C(CSc1nnc(-c2ccco2)n1-c1ccccc1)N1CCN(C(=O)c2ccco2)CC1 | 0% (inactive)
Cc1oncc1C(=O)Nc1ccc(C(F)(F)F)cc1 | 8% (inactive)
Cc1c(C(=O)O)oc2ccc(S(=O)(=O)NCc3ccccc3)cc12 | 0% (inactive)
CC(=O)Oc1cc(C(C)C)c(OCCN(C)C)cc1C | 11% (inactive)
COc1ccc(NS(=O)(=O)c2ccc(N)cc2)nn1 | 1% (inactive)
Cn1c(=O)n(C)c2cc(CNc3ccc(N4CCOCC4)c(C(=O)O)c3)ccc21 | 11% (inactive)
COC(=O)c1ccc(NC(=O)Cn2nnc3ccccc32)cc1 | 0% (inactive)
Cn1c(=O)c2c(nc(NCc3ccc4c(c3)OCO4)n2Cc2ccccc2F)n(C)c1=O | 3% (inactive)
Cn1nc(CC(=O)Nc2ccc(N3CCN(C(=O)OC(C)(C)C)CC3)cc2)c2ccccc2c1=O | 0% (inactive)
CN(CCCNC(=O)c1cn(C)c2ccc(S(=O)(=O)N(C)C)cc2c1=O)c1ccccc1 | 4% (inactive)
COc1ccc(C)cc1S(=O)(=O)N(CC(=O)O)c1ccccc1 | 0% (inactive)

Structure (SMILES) | inhibition
CCn1c(COc2cccc3ccccc23)nnc1SCC(N)=O | 9% (inactive)
Cc1ccc(-c2nnn(CC(=O)N(CC(=O)NCC3CCCO3)c3ccccc3)n2)o1 (stereo not given) | 3% (inactive)
Cc1ccc(C)c(CSc2nnc(CCN)o2)c1 | 0% (inactive)
CCn1nnnc1SCC(=O)N1CCOCC1 | 11% (inactive)
Cn1c(=O)c2[nH]c(NCC3CCCO3)nc2n(-c2ccccc2)c1=O (stereo not given) | 0% (inactive)
Cc1ccc(N2CC(C)Cn3c2nc2c3c(=O)n(CC(=O)OCc3ccccc3)c(=O)n2C)cc1C (stereo not given) | 0% (inactive)
CCNC(=O)CC1C(=O)N(c2ccccc2)C(=O)N1Cc1ccc(OC)cc1 (stereo not given) | 0% (inactive)
CN1CCN(CCCN2c3ccccc3Sc3ccc(C(F)(F)F)cc32)CC1 | 1% (inactive)
COc1ccc(C2C(C(=O)c3sc(C)nc3C)=C(O)C(=O)N2CCN(C)C)cc1OC (stereo not given) | 0% (inactive)
CCn1cc(C(=O)N2CCOCC2)c(=O)c2cc(S(=O)(=O)N(C)C3CCCCC3)ccc21 | 0% (inactive)
Cc1ccc(N(Cc2ccco2)C(=O)c2cccc(S(=O)(=O)N(C)C)c2)cc1 | 5% (inactive)
COc1ccc(S(=O)(=O)N(CC(=O)N2CCN(c3ccccc3OC)CC2)c2ccccc2)cc1 | 0% (inactive)
CCOC(=O)N1CCN(S(=O)(=O)c2cc(C)c(C)cc2C)CC1 | 0% (inactive)
CCN(CC)CCN1C(=O)Cn2c(C)c(C)c3cccc1c32 | 1% (inactive)
CC(C)Cn1c(=O)c(C(=O)NCc2ccccn2)c(O)c2ccccc21 | 0% (inactive)
CCOC(=O)c1cccc(NC(=O)CSc2nc3ccccc3c(=O)n2CC)c1 | 0% (inactive)
CCCCOc1ccc(NC(=O)Cn2c(=O)ccc3c(C)cc(C)nc32)cc1 | 3% (inactive)
CCOC(=O)c1cc2sccc2n1CC(=O)Nc1ccc2c(c1)OCCO2 | 0% (inactive)
Cc1cc(C(F)(F)F)c2c(C)nn(CCc3nn[nH]n3)c2n1 | 0% (inactive)
COc1ccc(-c2nc(CSCC(=O)N3CCN(c4cccc(C)c4)C(C)C3)c(C)o2)cc1OC (stereo not given) | 0% (inactive)
